The panel holds about 83,000 compounds, 20% with a hit somewhere; the sample as a whole holds those more often.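 Plates (96-well) were seeded with cells, treated with compound at one concentration, and incubated for 48 hours before percent growth was determined.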 Values without a mark were called inactive. Activity calls are given as the source filed them. How the source made its calls: active means growth percent below 10; inactive means the rest.

Among the test systems are HCT-15 colon; HT29 colon; SNB-75 CNS; SNB-19 CNS; U251 CNS; PC-3 prostate; SK-MEL-5 melanoma; UACC-62 melanoma; LOX IMVI melanoma; SK-MEL-28 melanoma; SK-MEL-2 melanoma; EKVX NSCLC; SN12C renal; UO-31 renal; TK-10 renal; ACHN renal; CAKI-1 renal; A498 renal; CCRF-CEM leukemia; MOLT-4 leukemia.
Assay in all cases: NCI-60 one-dose screen, 48 h (100 = growth as untreated, 0 = no growth, -100 = all killed)
Common to all, as to conditions: 10 µM unless noted

On to `CCOC(=O)c1nnn(Cc2cc(=O)oc3ccc(O)cc23)c1C`, for which the growth with HCT-15 colon was 103%; in the experiment with HT29 colon, 103%; with SNB-75 CNS it was 93.4%; with SNB-19 CNS it was 96%; in the experiment on U251 CNS it was 105%; in the experiment on PC-3 prostate it was 95.2%. The growth in the experiment with SK-MEL-5 melanoma is 104%; in the experiment with UACC-62 melanoma it was 95.9%; with LOX IMVI melanoma, 99.9%; with SK-MEL-28 melanoma, 107%; with SK-MEL-2 melanoma, 111%; in the experiment with EKVX NSCLC, 105%. The growth in the experiment on SN12C renal was 96.2%; with UO-31 renal, 91.8%; in the experiment with TK-10 renal it was 101%; in the experiment on ACHN renal it was 105%; with CAKI-1 renal, 96.7%; with A498 renal, 101%. Further, the growth in the experiment on CCRF-CEM leukemia is 82.9%; in the experiment on MOLT-4 leukemia it was 100%.

On to `COc1ccc(/C=C2\c3cc(OC)c(OC)c(OC)c3CC[C@@H]2O)cc1F`, for which the growth in the experiment on HCT-15 colon is 20.7%; in the experiment with HT29 colon, 11.9%; in the experiment on SNB-75 CNS, 14.5%; in the experiment on SNB-19 CNS, 42.4%; in the experiment with U251 CNS it was 20.1%; in the experiment on PC-3 prostate it was 23.1%. Further, the growth was 23.8% in the experiment with SK-MEL-5 melanoma; 34.2% in the experiment on UACC-62 melanoma; 37.3% with LOX IMVI melanoma; 70.1% with SK-MEL-28 melanoma; 41.6% in the experiment with SK-MEL-2 melanoma; 44.1% with EKVX NSCLC. Besides, the growth with SN12C renal is 53.2%; with UO-31 renal, 47.7%; in the experiment on TK-10 renal, 57.9%; in the experiment on ACHN renal, 43%; with CAKI-1 renal it was 48.4%; with A498 renal it was 8.33% (active). In addition, the growth with CCRF-CEM leukemia was 12.8%; with MOLT-4 leukemia, 21.5%.

With `c1ccc(Nc2nc3c(s2)CCc2c[nH]cc2-3)nc1`, the growth is 102% with HCT-15 colon; 100% in the experiment with HT29 colon; 88.7% with SNB-75 CNS; 100% with SNB-19 CNS; 89.6% in the experiment on U251 CNS; 70.4% in the experiment with PC-3 prostate. Besides, the growth in the experiment on SK-MEL-5 melanoma was 83.5%; in the experiment with UACC-62 melanoma, 92.1%; in the experiment with LOX IMVI melanoma, 82.7%; in the experiment with SK-MEL-28 melanoma, 110%; in the experiment with SK-MEL-2 melanoma, 99.2%; in the experiment on EKVX NSCLC, 75.3%. The growth in the experiment with SN12C renal was 106%; in the experiment with UO-31 renal it was 59.4%; in the experiment on TK-10 renal, 159%; in the experiment with ACHN renal, 92.3%; in the experiment with CAKI-1 renal it was 97.3%; in the experiment with A498 renal it was 81%. Besides, the growth in the experiment on CCRF-CEM leukemia is 9.72% (active); in the experiment on MOLT-4 leukemia, 64.7%.

On to `COc1cc([C@@H](CCO)C[C@H](C)c2ccc3ccccc3c2)cc(OC)c1OC`, for which the growth was 26.3% in the experiment on HCT-15 colon; 11.2% in the experiment on HT29 colon; -10% (active) in the experiment with SNB-75 CNS; 37.8% with SNB-19 CNS; 27.8% with U251 CNS; 29.7% in the experiment with PC-3 prostate. Moreover, the growth in the experiment with SK-MEL-5 melanoma is 28%; in the experiment on UACC-62 melanoma, 39.2%; in the experiment on LOX IMVI melanoma, 39.2%; in the experiment on SK-MEL-28 melanoma, 61.8%; in the experiment on SK-MEL-2 melanoma, 16.1%; with EKVX NSCLC, 49.1%. In addition, the growth in the experiment with SN12C renal was 42.2%; with UO-31 renal it was 44.2%; in the experiment with TK-10 renal, 49.3%; in the experiment on ACHN renal, 43.6%; with CAKI-1 renal it was 28.8%; in the experiment with A498 renal, 25.3%. Besides, the growth in the experiment with CCRF-CEM leukemia was 21.6%; in the experiment on MOLT-4 leukemia, 25.7%.

Take `Cc1cccc(NC(=O)Cn2cc(CN3CCN(c4ccnc5cc(Cl)ccc45)CC3)nn2)c1`: the growth in the experiment on HCT-15 colon is 88.8%; in the experiment with HT29 colon it was 98.5%; in the experiment with SNB-75 CNS, 75%; with SNB-19 CNS it was 89.6%; in the experiment with U251 CNS, 93%; in the experiment on PC-3 prostate it was 63.3%. For the same molecule, the growth in the experiment with SK-MEL-5 melanoma is 68.8%; in the experiment on UACC-62 melanoma it was 73%; in the experiment with LOX IMVI melanoma it was 81.6%; in the experiment with SK-MEL-28 melanoma it was 102%; with SK-MEL-2 melanoma, 108%; with EKVX NSCLC it was 87.7%. Also, the growth in the experiment with SN12C renal was 93.8%; in the experiment with UO-31 renal it was 65.7%; in the experiment on TK-10 renal, 102%; in the experiment with ACHN renal, 82.9%; in the experiment on CAKI-1 renal it was 72.7%; in the experiment with A498 renal, 84.3%. In addition, the growth with CCRF-CEM leukemia was -32.9% (active); in the experiment with MOLT-4 leukemia, 5.76% (active).

Regarding `COc1cc(O)c2c(=O)c3c(CC=C(C)C)cc(OC)c(O)c3oc2c1`, the growth in the experiment on HCT-15 colon was 29.6%; with HT29 colon, 71.4%; in the experiment with SNB-75 CNS, 5.63% (active); in the experiment with SNB-19 CNS, 27.2%; in the experiment on U251 CNS, 9.71% (active); with PC-3 prostate, 73.9%. The growth in the experiment on SK-MEL-5 melanoma is 52.9%; with UACC-62 melanoma, 17%; with LOX IMVI melanoma it was 40.3%; in the experiment on SK-MEL-28 melanoma, 63%; in the experiment with SK-MEL-2 melanoma, 29.1%; with EKVX NSCLC, 53.7%. Further, the growth in the experiment on SN12C renal is 40.2%; with UO-31 renal it was 43.7%; with TK-10 renal, 66.6%; in the experiment with ACHN renal, 50.3%; in the experiment with CAKI-1 renal, 44%; in the experiment on A498 renal it was 31.1%. Also, the results for the growth with CCRF-CEM leukemia and with MOLT-4 leukemia were 16.5% and 25.6%, respectively.

As for `COC(=O)Cn1c2c(c3c(OC)cccc31)C(=O)c1ccccc1-2`, the growth in the experiment with HCT-15 colon is 101%; in the experiment on HT29 colon, 95.8%; with SNB-75 CNS it was 90.8%; with SNB-19 CNS, 90.5%; in the experiment on U251 CNS, 89.9%; in the experiment on PC-3 prostate, 87.4%. The growth is 102% with SK-MEL-5 melanoma; 93.3% in the experiment with UACC-62 melanoma; 91.8% with LOX IMVI melanoma; 97.1% in the experiment with SK-MEL-28 melanoma; 109% in the experiment on SK-MEL-2 melanoma; 103% in the experiment on EKVX NSCLC. The growth was 91.4% in the experiment with SN12C renal; 82.5% with UO-31 renal; 115% in the experiment with TK-10 renal; 94.9% with ACHN renal; 110% in the experiment on CAKI-1 renal; 101% with A498 renal. Besides, the figures for the growth in the experiment with CCRF-CEM leukemia and in the experiment with MOLT-4 leukemia were 81.4% and 83.8%, respectively.

These data come from PubChem BioAssay (NCI).
